# PubChem BioAssay AID624304 (Sanford-Burnham Center for Chemical Genomics, 2012)
# Hit rate of the full screen: of about 360,000 compounds, about 1,800 (0.5%) were called active. The sample holds actives, similar compounds and a random draw of the others, so the mix is not that of the screen. A number with no mark means an inactive call.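 The calls were made as follows: active = interference check ratio from 0.5 to 1.5 plus GFP to RFP signal ratio inhibition reaching or exceeding a fixed threshold (cut at about 30% in these data, passing the limit was not always enough); inactive = the rest.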
# Assay: gst-4 reporter inhibition in live C. elegans – whole organism, uHTS, GFP/RFP fluorescence ratio, strain VP596, SKN-1 inhibitor project, primary screen (AID 624304)
# Settings: C. elegans VP596 Pgst-4::GFP/RFP ratio, acrylamide-induced, 24 h; at 21.8 µM; stronger effect = higher value
row,Structure (SMILES),inhibition
1,CC(Sc1nncn1C)C(=O)NCCC1=CCCCC1 (stereo not given),-8.96%
2,C=CCC[C@H](Cc1ccc(F)cc1)C(=O)OC[C@@H](Cc1c[nH]c2ccccc12)NC(=O)[C@H](CC=C)CC(=O)N[C@H](CO)Cc1ccccc1,1.71%
3,CCCC1C(=O)N2C(N(C)C)=Nc3ccc(C)cc3N2C1=O (stereo not given),11.9%
4,COc1ccccc1C(=O)N(C1=NC(C)CS1)c1ccc(Cl)cc1 (stereo not given),-17.9%
5,O=C1/C(=C/c2cccs2)CCc2ccccc21,41.9% (active)
6,COC(=O)c1ccccc1N=NNc1ccc([N+](=O)[O-])cc1,20.6%
7,Clc1ccc(-c2cc(-c3ccccn3)on2)c(Cl)c1,65.8% (active)
8,COc1ccc2nc(NC(=O)c3ccc(Br)s3)sc2c1,38.2% (active)
9,Cc1ccc(-n2ncc3c(=O)n(-c4ccc(C)c(C)c4)c(-c4ccco4)nc32)cc1,18.1%
10,COc1ccc(CCC(=O)OCC(=O)Nc2ccc(C)c(S(=O)(=O)N(C)C)c2)cc1,-9.73%
11,COC(=O)Nc1sc2nc(C)cc(C)c2c1-n1cccc1,6.78%
12,Fc1c(F)c(C(F)(F)F)c(F)c(F)c1N1CCN(c2ccc3nnc(C(F)(F)F)n3n2)CC1,-6.81%
13,CC1(C)N=C(N)NC(Nc2ccc(Cl)cc2)=N1,9.6%
14,Cc1ccc(-c2nc3ccc(Br)cn3c2Cc2ccccc2C(F)(F)F)cc1,35.2% (active)
15,N#Cc1ccc(OCC(=O)Nc2nc(-c3ccccn3)cs2)cc1,0.752%
16,CN=C1C=C/C(=N/N=c2\ccn(O)cc2C)C=C1C,41.1% (active)
17,CC(=O)Nc1ccc(NC(=O)[C@@H](NC(=O)c2cccc(C)c2)C(C)C)cc1,12.9%
18,COc1cc2[nH]c(=S)n(Cc3ccc(F)cc3)c(=O)c2cc1OC,-0.963%
19,O=[N+]([O-])c1cc([N+](=O)[O-])c(Oc2cc(F)cc(F)c2F)cc1NN1CCCCC1,15.8%
20,Cn1c(SCC(=O)Nc2ccc(Br)cc2F)nnc1-c1ccco1,6.52%
21,CC(C)C(=O)Nc1c(C(=O)c2ccc(F)cc2)oc2ccccc12,19.7%
22,CC(NC(=O)c1ccco1)C(=O)Nc1nc(-c2ccccn2)cs1 (stereo not given),-5.6%
23,Cc1ccc(-c2nc3c(Cl)cc(C(F)(F)F)cn3c2Cc2cccc(Cl)c2)cc1,9.6%
24,O=C(C1CCCO1)N1CCN(C(=O)C23CC4CC(CC(C4)C2)C3)CC1 (stereo not given),24.4%

row,Structure (SMILES),inhibition
1,COc1ccc(N2CCN(C(=O)CCNC(=O)c3ccc(Br)cc3)CC2)cc1,4.57%
2,COc1cccc(NC(=O)C2CCCN(c3ncnc4c3nc3n4CCCCC3)C2)c1 (stereo not given),35.4% (active)
3,O=C(/C=C/c1ccco1)NC(=S)N1CCCCC1,11.9%
4,CC1Cc2ccccc2N1S(=O)(=O)c1cccc(C(=O)NCC(c2ccco2)N2CCCC2)c1 (stereo not given),4.55%
5,CCOC(=O)C1CCN(C(=O)C2CCN(S(=O)(=O)CC)CC2)CC1,6.26%
6,Brc1ccc(-c2noc(-c3ccccc3)n2)o1,53.9% (active)
7,Cc1ccc(Sc2cc(N3CCOCC3)nc(-c3ccccc3)n2)cc1,7.71%
8,O=C(O)CCCN1C(=O)C2C3c4ccccc4C(c4ccccc43)[C@@H]2C1=O (stereo not given in full),-5.65%
9,O=C(Nc1nn(Cc2ccccc2F)cc1Br)c1cccs1,6.46%
10,O=C(NCCC1=CCCCC1)c1ccc(Cl)c([N+](=O)[O-])c1,7.85%
11,C=CCSc1nsc(NC(=O)Nc2cccc(C(C)=O)c2)n1,2.8%
12,NS(=O)(=O)c1cccc(NC(=O)COC(=O)/C=C/c2ccco2)c1,0.905%
13,Cc1cc(C)c2cc(C#N)c(N3CCNCC3)nc2c1,5.2%
14,CCOc1ccc(C(CC(=O)O)NC(=O)COc2ccccc2)cc1 (stereo not given),0.0857%
15,CCOC(=O)c1ccc(NC(=O)c2nc[nH]c2C(=O)N[C@@H](CCCCNC(=O)OC(C)(C)C)C(=O)OC(C)(C)C)cc1,-1.6%
16,COc1cccc(C2SCC(=O)N2c2cccc(C)c2)c1OC (stereo not given),2.8%
17,O=S(=O)(c1ccc(Sc2nnc3ccccn23)nc1)N1CCOCC1,10.2%
18,COc1cc(N2CCCC2)c(OC)cc1/C=C(/C#N)c1cccc(Br)c1,45.8% (active)
19,CCCCCCCCCCCCN1C(=O)CSC1c1cccnc1 (stereo not given),-6.65%
20,CC1Cc2ccccc2N1C(=O)CSc1nc2ccccc2o1 (stereo not given),30.1% (active)
21,O=C(CCCC(=O)N(CC(=O)NC1CCCC1)Cc1ccccc1Cl)Nc1ccccn1,12%
22,Cc1ccc(OCCNC(=O)CNC(=O)c2ccc(C)c(C)c2)cc1,5.58%
23,CCOc1cc2[nH]c(=S)n(CCCN3CCCC3=O)c(=O)c2cc1OCC,-28.4%
24,Cc1ccc(NC(=O)CSc2nn3c(=O)c(C)nnc3s2)cc1Cl,20.9%

row,Structure (SMILES),inhibition
1,COc1cc2ccccc2cc1C(=O)Nc1ccncc1,36.2% (active)
2,CCN(CC)S(=O)(=O)c1ccc(N(C)Cc2ccc(C(F)(F)F)cc2)nc1,3.82%
3,COc1ccc(-c2csc(Nc3ccccn3)n2)cc1,40% (active)
4,COC(=O)CCCC1=CC2=CC(=O)C(C)(OC(=O)c3cccs3)C(=O)C2=CN1CC(C)C (stereo not given),41% (active)
5,CCCCSc1[nH]c(=O)c(C(=O)OCC)cc1C#N,48.3% (active)
6,COc1cccc(OC)c1C(=O)Nc1ccc(Cc2ccncc2)cc1,-3.1%
7,CCc1ccc(C(=O)NC(=S)Nc2ccccc2N2CCOCC2)cc1,11%
8,c1ccc2c(c1)CCc1snnc1-2,11%
9,CC(C)CN1CC(C)C(=O)N(c2ccccc2)C1=S (stereo not given),6.3%
10,Cc1oc(-c2ccccc2F)nc1CS(=O)CC(=O)NCCN1CCCCC1C (stereo not given),5.11%
11,COC(=O)c1ccc(N(CC(=O)NC2CCCC2)C(=O)CNC(=O)c2ccco2)cc1,13.4%
12,CCCCN1CC(C)(C)[C@H](CC(=O)Nc2ccc(Br)cc2)C1=O,13%
13,CC(Oc1ccc(Cl)cc1)c1ccnn1S(C)(=O)=O (stereo not given),33.3% (active)
14,CCc1ccc2oc(-c3ccc(N)cc3)nc2c1,39.8% (active)
15,CCCCN1C(=S)NC[C@@H]1C(C)CC (stereo not given in full),-0.152%
16,N/C(=N\OC(=O)Nc1ccccc1)c1ccno1,11.3%
17,CC(Cc1cccs1)N(Cc1ccc(Cl)cc1)C(=O)c1ccncc1 (stereo not given),8.76%
18,Cc1ccc(-c2noc(-c3ccccc3C(=O)NCC3CCCO3)n2)cc1 (stereo not given),-3.76%
19,COc1ccc2nc(-c3ccccn3)ccc2c1,18.4%
20,O=Cc1c(NCCCN2CCCC2=O)c2ccccc2[nH]c1=O,19.6%
21,CC1(C(=O)NS(=O)(=O)c2cccc(F)c2)CCN1C(=O)Cc1ccc(Cl)cc1Cl (stereo not given),15.6%
22,COc1ccc(CCc2nc(-c3cccs3)no2)cc1,-7.8%
23,CC(=O)c1ccc(N2CCN(C(=O)CCNC(=O)Cn3ccc4ccccc4c3=O)CC2)cc1,-6.32%
24,COc1ccc(CNC(=O)c2ccc(Br)s2)cc1OC,-0.0485%

row,Structure (SMILES),inhibition
1,CCOc1ccccc1NC(=O)c1cc(S(=O)(=O)N2CCC3(CC2)OCCO3)ccc1F,3.17%
2,NC(=O)C1CCN(C2OC(=O)c3ccccc32)CC1 (stereo not given),-35.9%
3,CCCCn1ccnc1C(=O)c1cccc(S(=O)(=O)N2c3ccccc3CC2C)c1 (stereo not given),41.7% (active)
4,CC1(C)Cc2ccccc2-c2nnc(-c3cccc(O)c3)n21,27.7%
5,COc1ccc2oc(N)nc2c1,3.43%
6,CC(C)c1nnc(NC(=O)C2CC(=O)N(CCc3ccc(F)cc3)C2)s1 (stereo not given),-6.45%
7,COc1ccccc1-c1nnc(-c2ccc(F)cc2)o1,45% (active)
8,CC(=O)Oc1ccc(C(=O)Nc2nccs2)cc1,3.06%
9,FC(F)(F)c1ccnc(Oc2ccc(C3=NCCS3)cc2)c1,44.7% (active)
10,CN1CCN(S(=O)(=O)c2ccc(N3CCN(c4ccccc4O)CC3)c([N+](=O)[O-])c2)CC1,-7.8%
11,C=CC[C@@H](CC(=O)NCCO)C(=O)N[C@H](C)COC(=O)[C@@H](CC=C)CC(=O)OC(C)(C)C,4%
12,O=C(CSc1cccc[n+]1[O-])c1ccc(-c2ccccc2)cc1,-20.6%
13,Cc1cc(C)cc(N(CC(=O)Nc2c(C)n(C)n(-c3ccccc3)c2=O)S(C)(=O)=O)c1,-7.93%
14,CCCCOc1ccc(-c2nnc(-c3ccco3)o2)cc1,64.9% (active)
15,CC1(C(=O)NS(=O)(=O)c2ccccc2)CCN1C(=O)Cc1ccc(-c2ccccc2)cc1 (stereo not given),14.5%
16,CCCSC(=S)NC1CCS(=O)(=O)C1 (stereo not given),10.7%
17,CC1=NN(C(=O)CCc2ccccc2O)C(O)(C(F)(F)F)C1 (stereo not given),0.219%
18,COc1ccccc1Cn1c(C)nnc1-c1cnn(C)c1N,10.4%
19,Clc1ccc(Cc2nnc(-c3cccs3)o2)cc1,-1.16%
20,CCCc1ccc(S(=O)(=O)N2CCN(C(=O)c3cc(C)on3)CC2)cc1,12.9%
21,Cc1nc2cc(NC(=O)CSc3nc4c(C)cccc4cc3C#N)ccc2s1,-3.68%
22,CCC(C)NC(=O)c1cc(Cl)ccc1OC (stereo not given),3.09%
23,Nc1nc(NCCCN2CCOCC2)nc(Nc2ccccc2)c1[N+](=O)[O-],5.52%
